Source: the OligoGym collection

target: CHEK1; experiment: pooled miR-30 sensor sort-seq; sequence = guide strand; details: shRNA
Further: reference of the scale not given here.

Sequence	sensor-assay potency score (higher = more potent)
TTGTTGATATAGTAACCTGATT	-1.22
TGTCTCTTGAACTCCAATCCAT	-0.483
TTTGTTGTACCATCTATCTTTT	-0.765
TTTTCTTCACTAGAAGCACTGT	0.254
TGATATAGTAACCTGATTCATA	-0.794
TTTGTCTGCATCCAATTTGGTA	-0.969
TTTGGTAAAGAATCGTGTCATT	-0.878
TATTTTATCATCCATTTCTAAC	-1.06
TTTTCTGGTTTAATATCCCTGT	0.0757
TTCAGGAACTACTATTTGCAGT	-0.581
TTCCACAGGACCAAACATCAAC	-1.04
TAGCAGCACTATATTCACCAGG	-0.884
TAACCTGATTCATACAACTTTT	-1.09
TTAATCTTCAGGAAGTGTCTCT	0.552
TAACTGACTATTCAAAAGCATA	-1.68
TTTCCAGTCAGAATACTCCTGA	-0.0829
TTCTTCACTAGAAGCACTGTTT	0.0317
TTGTCTGCATCCAATTTGGTAA	-1.02

target: CHI3L1; experiment: as above; details: shRNA

Sequence	sensor-assay potency score (higher = more potent)
TTGCTTTTGACGCTTTCCTGGT	-0.698
TATCTTGGCAATGTCATAGCTG	0.682
TTGCATCCTCCTGACCTCGGAA	-0.718
TAGAGCGTCACATCATTCCACT	-0.926
TGAATCTGTCAGGACTTGCATC	-0.763
TCTGTCAGGACTTGCATCCTCC	-0.579
TTTCCTGGTCGTCGTATCCTAC	-0.76
TATATTGGCAAAGCTGTAGATG	-1.02
TTCATTTCCTTGATTAGGGTGG	0.13
TTGTATGCAGAGCAGCACTGGA	-1.21
TTGGAAAATCTTTGAGACCCAA	-0.569
ATAATTAGTATGGTCACTGTGT	-0.0223
TTGGCAATGTCATAGCTGCTGT	-0.359
TTTGACGCTTTCCTGGTCGTCG	-0.339
TTGAGTGTGTTGAGCATGCCGT	-0.388
TTCAGGTACTGCACCTTGCTTT	-0.412
TAGTCAGTGTTGCTGAATCTGT	-1.28
ATCTTGGCAATGTCATAGCTGC	-1.04
TTTGTCTCTCCGTCCAGGGTAG	-0.776
TTTGTATGCAGAGCAGCACTGG	-1.09
TTCCTTTATAAATTCGGCCTTC	-0.526
TAGCAGACCAGTTTGTATGCAG	0.269
